About 83,000 compounds went through this panel and 20% of them were active in at least one assay; those are over-represented in the sample as a whole.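 Treatment: one concentration, 48 hours, 96-well format. Scoring: percent growth, with anything below 10 considered active.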 Values without a mark were called inactive. Active and inactive are the calls of the source.

Common to all, as to assay: NCI-60 one-dose screen, 48 h (100 = growth as untreated, 0 = no growth, -100 = all killed)
What all share (conditions): 10 µM unless noted

Assay [1] deals with T-47D breast.
For assay [2], the system named is BT-549 breast.
Assay [3] concerns MDA-MB-435 melanoma.
Assay [4] concerns SW-620 colon.
Assay [5] concerns MCF7 breast.
Assay [6] deals with HCT-116 colon.
Assay [7] deals with HCC-2998 colon.
Assay [8] concerns KM12 colon.

In the case of `CC(CN(C)C)CN1c2ccccc2CCc2ccccc21` (stereo not drawn), the growth is 78.1% in assay [1]; 90.7% in assay [2]; 72.4% in assay [3]; 93.3% in assay [4]; 96.3% in assay [5]; 53.2% in assay [6]. The growth was 54.6% in assay [7] and 106% in assay [8].

For the compound `COc1cc(NC(C)CCCN2C(=O)c3ccccc3C2=O)c2nc(C)ccc2c1OC` (stereo not drawn), the growth in assay [1] is 95.1%; in assay [2], 103%; in assay [3], 111%; in assay [4], 97.3%; in assay [5] it was 90.6%; in assay [6], 85.4%. Further, the growth in assay [7] was 95.4%; in assay [8] it was 107%.

On to `CCOC(=O)CSc1nnc(-c2cc3c([nH]c4ccccc43)c(-c3cccc(O)c3)n2)n1-c1ccc(C)cc1`, for which the growth in assay [1] was -5.32% (active); in assay [2], 101%; in assay [3], 16.4%; in assay [4] it was 67.1%; in assay [5], 35.3%; in assay [6], 50%. Besides, the results for the growth in assay [7] and in assay [8] were 83.7% and 76.3%, respectively.

As for `c1cncc(-c2nc3ccccc3[nH]2)c1`, the growth in assay [1] was 103%; in assay [2] it was 100%; in assay [3], 121%; in assay [4], 85.1%; in assay [5], 85.1%; in assay [6] it was 93.8%. Further, the growth was 92.2% in assay [7] and 97.5% in assay [8].

In the case of `O=C(Nc1cccc(-n2ccc3c(NC(=O)c4ccccc4)nccc32)c1)c1cc(N2CCOCC2)cc(C(F)(F)F)c1`, the growth was 66.3% in assay [1]; -13.1% (active) in assay [2]; -13.3% (active) in assay [3]; 14.2% in assay [4]; 21.3% in assay [5]; 1.44% (active) in assay [6]. The growth in assay [7] is 28.8%; in assay [8], -3.61% (active).

With `Fc1ccc(Nc2ncnc3ccc(-c4cn[nH]c4)cc23)cc1Cl`, the growth is -20.2% (active) in assay [1]; 58% in assay [2]; 79.8% in assay [3]; 78.1% in assay [4]; 23.3% in assay [5]; 51.2% in assay [6]. Besides, the growth in assay [7] was 85%; in assay [8], 67.1%.

In the case of `CCc1cccc(C)c1NC(=O)c1sc2nc3c(cc2c1N)CCCCC3`, the growth is 46.7% in assay [1]; 58.3% in assay [2]; -16.9% (active) in assay [3]; 23.8% in assay [4]; 18.9% in assay [5]; 21.1% in assay [6]. Besides, the growth in assay [7] was 54.7%; in assay [8], 23%.

In the case of `COc1ccc2c(c1)OC(N)=C(C#N)C2c1ccc(F)cc1` (stereo not drawn), the growth was 40.7% in assay [1]; 20.1% in assay [2]; -4.14% (active) in assay [3]; 18.6% in assay [4]; 18.1% in assay [5]; 24.9% in assay [6]. Besides, the growth was 54.5% in assay [7] and 26.4% in assay [8].

Consider `N#Cc1c(N)nc(Cl)c(C#N)c1C(=O)c1ccccc1`, for which the growth in assay [1] was 42.4%; in assay [2], 24.9%; in assay [3] it was 14.6%; in assay [4], 43.3%; in assay [5], 18.9%; in assay [6] it was 30.2%. Besides, the growth in assay [7] is 76.5%; in assay [8] it was 28%.

`CCCCn1c(-c2cccc(OC)c2)nc2cc(OC)c(OC)cc2c1=O`: the growth in assay [1] was 91.6%; in assay [2], 283%; in assay [3], 115%; in assay [4], 102%; in assay [5], 97.9%; in assay [6] it was 89.3%. For the same compound, the growth in assay [7] was 103%; in assay [8], 108%.

`Nc1nc(-c2cc3c(cc2Cl)NC(=O)/C3=C/c2ccccc2)cs1`: the growth in assay [1] is 7.52% (active); in assay [2], 55.7%; in assay [3], 24.4%; in assay [4] it was 40.4%; in assay [5], 7.09% (active); in assay [6] it was 14.5%. Besides, the growth in assay [7] is 58%; in assay [8] it was 45.5%.

On to `COC(=O)c1oc2c(C(C)=O)c(OCCN3CCCCC3)ccc2c1C`, for which the growth in assay [1] was 129%; in assay [2], 130%; in assay [3], 80.8%; in assay [4], 103%; in assay [5], 105%; in assay [6], 89.7%. The growth is 113% in assay [7] and 102% in assay [8].

Take `CCc1c(C)c2cc3nc(NCc4ccccc4)oc3c(C)c2oc1=O`: the growth in assay [1] is 47.2%; in assay [2] it was 32.6%; in assay [3], 47.7%; in assay [4], 95.8%; in assay [5] it was 73.1%; in assay [6] it was 57.2%. For the same compound, the growth in assay [7] is 79.6%; in assay [8], 83.5%.

For `N#CC1=C(N)Oc2c(ccc3ccccc23)C1c1cc(=O)oc2ccc(Cl)cc12` (stereo not drawn), the growth in assay [1] was 47.7%; in assay [2] it was 49%; in assay [3] it was -43.2% (active); in assay [4], 29.6%; in assay [5], 19.7%; in assay [6], 12.7%. Besides, the values for the growth in assay [7] and in assay [8] were 36.6% and 21.5%, respectively.

For the compound `CCCCOc1c(N)cccc1C(=O)OCCN(CC)CC`, the growth is 93.3% in assay [1]; 93.6% in assay [2]; 111% in assay [3]; 102% in assay [4]; 103% in assay [5]; 79.2% in assay [6]. Also, the figures for the growth in assay [7] and in assay [8] were 90.2% and 102%, respectively.

As to `Cc1ccc(/C=C2/C(=O)Nc3cc(Cl)c(-c4csc(N)n4)cc32)cc1`, the growth in assay [1] was 34.9%; in assay [2], 53.4%; in assay [3] it was -9.13% (active); in assay [4], 58.6%; in assay [5], 35.8%; in assay [6], 66%. In addition, the growth is 91.4% in assay [7] and 44.5% in assay [8].

The record behind these values is PubChem BioAssay (NCI).
